The OligoGym collection

Molecular target: FXN
Experiment: pooled miR-30 sensor sort-seq; sequence = guide strand
Details: shRNA
Further: reference of the scale not given here.

| Sequence | sensor-assay potency score (higher = more potent) |
| --- | --- |
| TTGACAGTTAAGACACCACTCC | -0.462 |
| TTGCTTGTTTGGCGTCTGCTTG | -0.812 |
| TAACGCTTAGGTCCACTGGATG | -1.46 |
| TAGGTGGTCTCATCTAGAGAGC | -1.48 |
| TAAGGCTTTAGTGAGCTCTGCG | 0.283 |
| TTGTTTGGCGTCTGCTTGTTGA | -0.937 |
| TGGTCTCATCTAGAGAGCCTGG | -1.32 |
| ATCAAATAGACACTCTGCTTTT | -1.04 |
| TTAAAAATCAGAACTTGGGGGC | 0.521 |

Molecular target: FXR1
Experiment: as above
Details: shRNA

| Sequence | sensor-assay potency score (higher = more potent) |
| --- | --- |
| TTATTTTCAAAAACAACTGTAA | -0.406 |
| TAAGCATCAACTTCGTACGAAT | -0.962 |
| TTGCTCTTGAATATACCTCTAC | -0.669 |
| TTCATTTCTGGACATAAGCATC | -1.34 |
| TTGAGCACAGAACTGATGGAGG | -0.647 |
| TGTCTCGATCATCTTCTCCTGC | 0.196 |
| TTCAATCACATCTTTTGCCATT | -1.45 |
| TATTTTATAACACAGTAGGTGT | -0.648 |
| TATTAATCTTTTCTTCTCCTGG | -0.0994 |
| TATACCTCTACTTCATCTCCTT | 0.473 |
| TTTCTTGAATAACTTTGCCATT | -1.55 |

Molecular target: FYTTD1
Experiment: as above
Details: shRNA

| Sequence | sensor-assay potency score (higher = more potent) |
| --- | --- |
| TTAAAAATGAAGGTACAGCAGT | -0.441 |
| TTGTATGTGAGAGTGGCTCTTT | -0.0403 |
| TTATTTTTTCTGCTTAGCTGGC | -0.29 |
| TAGCTGGCTAGGTCTCTTGAGA | -1.72 |
| TAGGTCTCTTGAGAACTGCTAC | -0.309 |
| TACTACATCGTCTAGCAGTTGT | 0.276 |
| TGCTACTACATCGTCTAGCAGT | -0.935 |
| TTCTCTTTGCTACTACATCGTC | -0.513 |
| TATTCTTGTCACTTAGAGGTGG | 0.0654 |
| TTTAATTTATTTCCACTCCTGG | -0.341 |
| TAGTCTTGGAAAATTCTGCTTC | 0.266 |
| TTCTGTATTCAACTGGGCCTGC | -0.211 |

Molecular target: FZD1
Experiment: as above
Details: shRNA

| Sequence | sensor-assay potency score (higher = more potent) |
| --- | --- |
| TTTGCTGTTGGTGAGCCTCGTG | -0.218 |
| TACTTAATCATGAAGACCGTGA | -0.126 |
| TTGCTGGTCCAGAACTCTGGAA | -1.24 |
| TTTCACTAGAGGGTAGAACTGG | -0.532 |
| TTCACTAGAGGGTAGAACTGGT | 0.461 |
| TTGTCATTACACACCACTCGGT | -0.649 |
| ATGAAGACCGTGAAGTCCGGGC | -0.0414 |
| TGTCATTACACACCACTCGGTC | -0.427 |
